High-throughput results (PubChem)
tim23-1 inh: growth inhibitors of tim23-1 mutant yeast | inhibition, % at 20 µM | AID 463212 | hit rate 1.3% among 330,000 | S. cerevisiae tim23-1 growth, BacTiter-Glo luminescence, 24 h;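 active = growth inhibition of the mutant yeast at or above 50%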;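 note: temperature-sensitive mutant grown at 25 °C; plate controls were DMSO-treated mutant yeast for no effect and medium wells lacking yeast for full effect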
NLRP3 yeast inh: blocks the NALP3 inflammasome reconstituted in yeast. Yeast reconstituted NLRP3/ASC/caspase-1, beta-gal luminescence, 24 h. inhibition, % at 10 µM. hit rate 0.39% among 330,000. AID 2825;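 active = inhibition of 50% or more; inactive = inhibition below 50%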;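 note: plate controls were induced DMSO wells for no effect and uninduced yeast grown without galactose for full effect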
SKKanGAS inh: SKKanGAS growth inhibition; S. pyogenes SKKanGAS, kanamycin growth, BacTiter-Glo, 6 h; inhibition, % at 7.5 µM; hit rate 1.3% among 300,000;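 active = mean replicate score, as percent of positive control median, at least 50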;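 note: strain carries kanamycin resistance gene driven by streptokinase promoter and grows in 40 µg/ml kanamycin; loss of luminescence reflects streptokinase promoter inhibition or plain growth inhibition; 0% = median of DMSO wells and 100% = positive control at its reference dose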
TIM10 inh: TIM10 yeast growth inhibition; S. cerevisiae TIM10 strain growth, BacTiter-Glo luminescence, 24 h; inhibition, % at 10 µM; hit rate 1.4% among 330,000; AID 463195;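 active = inhibition of 40% or more at the single tested concentration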;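 note: wild-type TIM10 isogenic control strain grown at permissive 25 °C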
NALP1 inh: blocks the NALP1 inflammasome reconstituted in yeast. AID 2071. S. cerevisiae NALP1/ASC/caspase-1 growth, X-gal OD620, 72 h. hit rate 0.61% among 280,000. inhibition, % at 10 µM; in the data active = inhibition mostly above about 24%, no sharp cut-off; inactive = mostly below about 32%
tim10-1 inh: growth inhibitors of tim10-1 mutant yeast | hit rate 2.2% among 330,000 | S. cerevisiae tim10-1 ts strain growth, BacTiter-Glo, 24 h | inhibition, % at 20 µM;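 active = inhibition of at least 40%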;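 note: mutant grown at 25 °C; 0% = DMSO wells with yeast and 100% = wells holding no yeast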
TIM10 conf: confirmation of TIM10 yeast growth inhibitors. S. cerevisiae tim10 strain growth, BacTiter-Glo luminescence, 24 h. inhibition, % at 10 µM. shares compounds with TIM10 inh. AID 463215. hit rate 63% among 4,600;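 active = inhibition of yeast growth at or above a set limit in either of two replicates at 10 µM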;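 note: this counterscreen used the strain with wild-type TIM10; 0% = yeast with DMSO and 100% = medium wells lacking yeast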
An asterisk follows results filed as active; nt = no result shown; ! = not confirmed by another sample. In the library only some 4.9% were active in any assay of this set; here they are far more common.

SMILES	tim23-1 inh	NLRP3 yeast inh	SKKanGAS inh	TIM10 inh	NALP1 inh	tim10-1 inh	TIM10 conf
O=C(Nc1ccc(Cl)cc1)N(Cc1nc2ccccc2c(=O)[nH]1)Cc1cccs1	25.6	13.6	6.3	7.5	12.7	33.5	nt
O=Cc1cc(CCC(=O)O)ccc1O	16.8	16.1	-1.8	-8.9	20.9	-2.9	nt
Cc1ccc(S(=O)(=O)N2CCOCC2)cc1C(=O)OCC(=O)NCCc1ccc(F)cc1	13.7	15.0	nt	0.4	nt	-3.3	nt
CC(CN1CCCCC1)OC(=O)c1cccc(F)c1 (configuration not stated)	3.9	23.0	-0.5	96.5*	20.1	-13.3	-8.3
COc1ccccc1CNC(=O)Cn1cccc1C(=O)c1ccccc1	6.8	2.7	-9.8	-20.3	22.5	-16.1	nt
CCCN1C(=O)/C(=C/c2ccc(C)s2)SC1=Nc1ccc(OC)cc1	-6.2	17.7	18.1	6.4	17.0	7.5	nt
COc1ccccc1N1CCN(C(=O)c2ccc([N+](=O)[O-])s2)CC1	34.8	2.3	9.4	42.8*	24.1	24.8	-12.6
Cc1ccc(C(NC(=O)c2ccccc2)C(Cl)(Cl)Cl)cc1 (configuration not stated)	-7.6	8.8	6.9	11.5	6.4	3.4	nt
Cc1ccc(NC(=O)CCCc2c[nH]c3ccccc23)nc1	9.8	14.2	1.4	5.0	1.3	-16.4	nt
O=[N+]([O-])c1cccc(-c2ccc(/C=N/NC(=S)Nc3ccccc3)o2)c1	5.7	32.3	14.3	47.5*	4.5	23.9	47.5*
O=C1C(=O)N(CCS(=O)(=O)c2ccccc2)c2ccc(Cl)cc21	21.5	14.1	2.5	15.1	6.1	22.5	nt
COc1cc(OC)cc(C(=O)NC(=S)NCCc2ccccc2)c1	48.4	-3.1	-3.8	44.0*	5.3	22.4	18.1
Cc1cc(C)cc(Nc2nc3ccccc3c(=O)[nH]2)c1	1.6	16.4	-4.8	11.7	2.0	9.5	nt
CC(C)CC(=O)NC(=S)Nc1nc(-c2cccc3ccccc23)cs1	15.1	19.0	26.0	47.2*	-6.7	35.6	-18.6
COc1ccc(C(=S)N2CCCCC2)cc1Br	28.3	3.3	5.0	0.9	7.6	31.1	nt
CC(C)(C)c1ccc(C(=O)NC(=S)NCc2cccnc2)cc1	45.3	19.8	-0.7	40.8*	22.5	37.8	30.4*
CC1CN(S(=O)(=O)c2cc(C(=O)NCCCN3CCCC3=O)ccc2Cl)CC(C)O1 (configuration not stated)	-7.8	12.4	nt	7.0	nt	-5.5	nt
CC(C)OCCCn1c(=O)c2ccccc2n2c(CCC(=O)N3CCN(c4ccccn4)CC3)nnc12	4.6	2.7	3.5	10.8	1.3	16.4	nt
COc1ccc([C@H]2CC(=O)C=C(/C=C/Cc3ccccc3)C2)cc1	48.4	22.6	nt	47.5*	nt	37.8	47.5*
O=C1[C@H]2C(c3ccccc3)=NN(c3ccccc3)[C@H]2C(=O)N1c1ccccc1	43.8	1.8	88.7*	49.2*	7.7	37.3	46.4*
Cc1[nH]c2ccccc2c1/C=N/Nc1nc(Nc2ccccc2)nc(N2CCOCC2)n1	17.7	26.1	4.7	51.8*	5.9	23.7	35.0*
c1ccc(N2CCN(c3nc(-c4ccccn4)nc4ccccc34)CC2)cc1	-6.8	38.5	100.0*	40.4*	-22.8	14.8	4.6
c1ccc(CNc2ncnc3ccccc23)cc1	-20.9	11.4	-0.8	81.1*!	6.5	7.9	-15.9
Cc1cc(N/N=C/c2c[nH]c3ccccc23)c2ccccc2n1	39.2	16.9	0.8	53.5*	7.2	33.7	33.8*
C=CCNC(=S)Nc1cccc([N+](=O)[O-])c1	9.1	19.3	7.9	2.0	10.1	18.4	nt
SMILES	tim23-1 inh	NLRP3 yeast inh	SKKanGAS inh	TIM10 inh	NALP1 inh	tim10-1 inh	TIM10 conf
COc1cccc(NC(=O)Nc2cccn(Cc3ccccc3)c2=O)c1	30.4	9.9	1.9	43.8*	8.7	6.9	28.0*
COc1cc(C(=O)N/N=C(\c2ccccc2)c2ccccn2)cc(OC)c1OC	28.2	-1.8	23.2	18.8	21.2	21.9	nt
Nc1cc(-c2ccc(Br)cc2)nn1Cc1ccccc1	nt	nt	3.1	nt	-1.9	nt	nt
C/C(=N/NC(=O)c1cc2ccccc2cc1O)c1ccco1	18.2	9.1	21.0	14.0	4.3	-9.2	nt
COc1ccc(C(=O)O/N=C(\N)c2ccccn2)cc1	48.8	16.6	4.3	42.2*	-1.8	34.2	35.8*
COc1ccc(-c2nn3c(-c4ccco4)nnc3s2)cc1OC	20.4	0.9	11.6	45.3*	8.4	38.7	-9.8
Cc1ccc(C(O)P(=O)(OC2CCCCC2)OC2CCCCC2)cc1 (configuration not stated)	35.3	-19.7	12.1	40.4*	3.4	38.4	38.8*
Cc1nc2ccc(NS(=O)(=O)c3ccc(F)cc3)cc2s1	9.1	14.5	-3.0	60.3*	5.7	3.4	-0.2
O=[N+]([O-])c1cccc(/C=C/c2nc3ccc([N+](=O)[O-])cc3[nH]2)c1	42.1	18.8	16.8	54.3*	2.3	20.1	58.2*
COc1cc(/C=C/C(=O)c2ccc3c(c2)OCO3)cc(Cl)c1O	37.7	-4.6	22.1	15.1	-9.5	-6.8	nt
O=C(O)c1cccc(S(=O)(=O)Nc2ccccc2C(=O)NCCc2ccccc2)c1	18.9	2.4	7.4	6.1	14.1	8.9	nt
Cc1ccc(C(=O)Oc2ccc(C(=O)COC(=O)C3CC(=O)N(Cc4ccco4)C3)cc2)cc1 (configuration not stated)	21.0	6.3	-0.7	40.6*	-1.5	39.5	13.3
S=c1[nH]nc(COc2ccc(Cl)cc2)n1C1CCCCC1	25.8	15.3	-4.5	40.4*	19.2	31.8	8.9
O=C(O)c1ccc(S(=O)(=O)Nc2ccc3c(c2)OCCO3)cc1	1.9	-10.4	3.1	-3.8	14.1	1.1	nt
Cc1ccc(C(=O)NCC(C)NC(=O)c2ccc(C)c(C)c2)cc1C (configuration not stated)	15.3	2.5	-22.4	3.2	nt	-13.9	nt
Cc1ccc(/C=N/n2c(COc3ccccc3)n[nH]c2=S)s1	39.5	30.2	-3.2	48.0*	-4.8	39.0	43.5*
N/C(=N\OC(=O)c1ccc(Cl)cc1)c1ccccn1	48.4	13.8	5.6	61.7*	11.5	37.2	47.2*
Cc1nc(-c2ccc(C(=O)Nc3cccc(Br)c3)cc2)cs1	27.8	33.0	9.7	39.3	-2.7	20.1	nt
